Measured values published in PubChem BioAssay.
Activity calls are given as the source filed them. Unless noted, no rule for the calls is given here.

How the values were obtained:
[1] = A549 cell viability effects, profiling panel, calcein-AM fluorescence, 48 h, basal (AID 1162); settings: higher = more signal; also: test concentration not given here
[2] = adipocyte viability effects, profiling panel, cell-based, 3T3-L1 adipocytes, calcein-AM fluorescence, 48 h, basal (AID 1163); settings: 3T3-L1 adipocytes viability, higher = more signal; also: test concentration not given here
[3] = HepG2 cell viability effects, profiling panel, calcein-AM fluorescence, 48 h, basal (AID 1164); settings: higher = more signal; also: test concentration not given here
[4] = MM1S cell viability effects, profiling panel, calcein-AM fluorescence, 48 h, basal (AID 1165); settings: higher = more signal;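 also: viability of MM1S multiple myeloma cells under basal unstimulated conditions; test concentration not given here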
[5] = basal RPMI8226 viability, no added stimulus, profiling panel, cell-based, calcein-AM fluorescence, 48 h, PK04 Diversity Set (AID 1166); settings: RPMI8226 myeloma viability, higher = more signal;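 also: cells grown under basal conditions without added stimulus; test concentration not given here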
[6] = basal HepG2 mitochondrial membrane potential changes, profiling panel, cell-based, JC-1 fluorescence, 24 h, 100 nL compound (AID 1167); settings: higher = more signal; also: test concentration not given here
[7] = basal 3T3-L1 adipocyte mitochondrial potential changes, profiling panel, cell-based, JC-1 fluorescence, 3T3-L1 adipocytes, 24 h, 100 nL compound (AID 1168); settings: JC-1 mitochondrial fluorescence, higher = more signal, called active from +8 up or from −8 down; also: test concentration not given here
[8] = basal RPMI8226 mitochondrial membrane potential changes, profiling panel, cell-based, JC-1 fluorescence, 24 h, 100 nL compound (AID 1169); settings: RPMI8226 myeloma, JC-1 mitochondrial potential fluorescence, higher = more signal; also: test concentration not given here
[9] = basal MM1S mitochondrial membrane potential changes, profiling panel, cell-based, JC-1 fluorescence, 24 h, 100 nL compound (AID 1170); settings: higher = more signal; also: test concentration not given here
[10] = A549 lung cancer cell viability effects, profiling panel, resazurin fluorescence, 24 h, PK04 Diversity Set (AID 1171); settings: higher = more signal, called active from +8 up or from −8 down; also: test concentration not given here
[11] = HepG2 liver cancer cell viability effects, profiling panel, resazurin fluorescence, 24 h, PK04 Diversity Set (AID 1172); settings: higher = more signal; also: test concentration not given here
[12] = basal S. cerevisiae growth modulation, no modifier, primary screen, OD600, strain BY4716, 24 h, basal condition (AID 1173); settings: OD600, 24 h, higher = more signal, called active from +8 up or from −8 down
[13] = MM1S myeloma cell viability, profiling panel, resazurin fluorescence, basal, 24 h, PK04 Diversity Set (AID 1174); settings: higher = more signal, called active from +8 up or from −8 down;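 also: MM1S multiple myeloma cell line; test concentration not given here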
[14] = molecular target: Dihydroorotate dehydrogenase (quinone), mitochondrial (Plasmodium falciparum (isolate 3D7)) (UniProt Q08210); test: PfDHODH enzyme inhibitors, primary screen, biochemical, C-terminal His tag, absorbance 600 nm (AID 1175); settings: DCIP absorbance 600 nm, higher = more signal, called active from +8 up or from −8 down;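 also: recombinant parasite enzyme with a five histidine tag at its C terminus; test concentration not given here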
[15] = P. aeruginosa biofilm formation inhibitors, primary screen, strain PAO1, LB-PBS medium, absorbance 600 nm (AID 1176); also: test concentration not given here; settings: P. aeruginosa PAO1 growth/biofilm, A600, 12 h; higher = more signal
[16] = S. cerevisiae RM11-1a growth modifiers, primary screen, strain RM11-1a, OD600, basal, 24 h (AID 1177); settings: OD600, 24 h, higher = more signal, called active from +8 up or from −8 down;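 also: cultures grown under basal conditions with no added stressor; test concentration not given here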
[17] = E. coli acrAB mutant growth effects, primary screen, E. coli filamentation inducers, strain DRC39, OD650, 24 h (AID 1178); settings: higher = more signal, called active from +8 up or from −8 down;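 also: growth measured as culture turbidity by optical density at 650 nm; test concentration not given here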
[18] = E. coli acrAB mutant growth effects, primary screen, E. coli filamentation inducers, strain DRC39, OD650, 48 h (AID 1179);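 also: screen aims at cell division blockers that make cells filament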; settings: E. coli DRC39 delta-acrAB growth, higher = more signal, called active from +8 up or from −8 down
[19] = RPMI8226 myeloma cell viability, profiling panel, resazurin fluorescence, basal, 24 h, PK04 Diversity Set (AID 1180); settings: higher = more signal;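 also: RPMI8826 multiple myeloma cell line at 5000 cells per well; test concentration not given here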
[20] = molecular target: E3 ubiquitin-protein ligase XIAP (Homo sapiens) (UniProt P98170); test: XIAP binders, primary screen, biophysical, small-molecule microarray, fluorescence 635 nm (AID 1181); settings: small-molecule microarray binding, higher = more signal;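 also: score merges 667 nm emission and signal to noise over triplicate slides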
Sequence of E3 ubiquitin-protein ligase XIAP (Homo sapiens) (P98170 whole entry, looked up): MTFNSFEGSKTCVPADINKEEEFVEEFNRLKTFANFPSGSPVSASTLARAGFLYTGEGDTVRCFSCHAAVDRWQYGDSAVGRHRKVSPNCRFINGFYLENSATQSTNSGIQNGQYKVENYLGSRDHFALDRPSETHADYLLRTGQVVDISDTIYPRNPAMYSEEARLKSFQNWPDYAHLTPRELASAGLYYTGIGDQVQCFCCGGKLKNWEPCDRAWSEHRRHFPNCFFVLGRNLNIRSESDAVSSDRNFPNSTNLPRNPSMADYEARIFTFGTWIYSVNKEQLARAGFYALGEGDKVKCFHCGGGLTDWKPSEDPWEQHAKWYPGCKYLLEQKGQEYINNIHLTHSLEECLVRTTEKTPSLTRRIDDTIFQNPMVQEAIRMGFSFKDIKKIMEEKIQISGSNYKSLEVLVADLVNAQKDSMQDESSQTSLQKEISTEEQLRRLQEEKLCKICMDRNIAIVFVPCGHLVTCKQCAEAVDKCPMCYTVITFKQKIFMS

Sequence of Dihydroorotate dehydrogenase (quinone), mitochondrial (Plasmodium falciparum (isolate 3D7)) (Q08210 whole entry, looked up): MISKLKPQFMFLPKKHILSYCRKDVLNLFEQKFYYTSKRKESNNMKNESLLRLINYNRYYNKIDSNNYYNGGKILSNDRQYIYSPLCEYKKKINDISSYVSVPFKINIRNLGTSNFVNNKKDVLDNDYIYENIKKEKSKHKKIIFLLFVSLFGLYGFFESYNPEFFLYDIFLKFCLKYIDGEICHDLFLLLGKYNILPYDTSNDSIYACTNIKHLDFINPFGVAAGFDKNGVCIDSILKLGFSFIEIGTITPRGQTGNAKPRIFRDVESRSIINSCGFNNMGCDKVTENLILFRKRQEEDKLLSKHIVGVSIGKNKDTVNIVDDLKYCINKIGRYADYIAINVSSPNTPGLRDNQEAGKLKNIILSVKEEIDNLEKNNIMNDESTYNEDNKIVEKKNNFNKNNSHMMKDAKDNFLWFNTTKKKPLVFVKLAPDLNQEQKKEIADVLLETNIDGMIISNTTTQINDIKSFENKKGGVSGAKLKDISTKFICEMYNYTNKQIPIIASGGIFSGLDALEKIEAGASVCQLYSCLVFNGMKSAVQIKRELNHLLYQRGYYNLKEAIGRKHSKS

Structure (SMILES) | z-score [1] | z-score [2] | z-score [3] | z-score [4] | z-score [5] | z-score [6] | z-score [7] | z-score [8] | z-score [9] | z-score [10] | z-score [11] | z-score [12] | z-score [13] | composite z-score [14] | z-score [15] | z-score [16] | z-score [17] | z-score [18] | z-score [19] | composite z-score [20]
CCCCCCCCCCC(O)C1C=CC2C(=O)N(C)C(=O)C2N1Nc1ccc([N+](=O)[O-])cc1[N+](=O)[O-] (stereo not given) | -0.783 | -0.801 | -1.2 | -3.69 | -4.05 | 0.693 | -1.21 (inactive) | -0.935 | -1.8 | -0.283 (inactive) | -1.62 | 0.869 (inactive) | -1.64 (inactive) | -1.39 (inactive) | 0.695 (inactive) | 0.945 (inactive) | -1.26 (inactive) | -0.459 (inactive) | -1.67 | -0.0994
[N-]=[N+]=Nc1ccccc1[C@H]1OC(c2ccc(OCCCO)cc2)=N[C@@]1(CCS(=O)(=O)c1ccccc1)C(=O)NCCN1CCOCC1 | 0.101 | -0.223 | 0.0355 | -0.387 | -0.161 | 0.816 | -0.374 (inactive) | 0.184 | -0.691 | 1.22 (inactive) | 0.3 | -0.378 (inactive) | 0.131 (inactive) | 0.467 (inactive) | 0.537 (inactive) | 0.0557 (inactive) | -0.259 (inactive) | -0.264 (inactive) | 0.291 | 0.177
CCC[C@@H]1C[C@@]1(CCC)[C@@H](NC(=O)OCc1ccccc1)c1ccc(-c2ccccc2)cc1 | -1.15 | -1.15 | 0.0422 | -0.625 | -1.43 | -0.862 | 0.258 (inactive) | -0.325 | -1.19 | 2.39 (inactive) | 2.43 | -2.75 (inactive) | 0.879 (inactive) | -0.251 (inactive) | 0.191 (inactive) | 0.259 (inactive) | 0.358 (inactive) | 0.492 (inactive) | 1.72 | -0.0669
COc1ccc([Si](C)(C)[C@@H]2[C@@H](CC(=O)N(CCO)Cc3ccccc3)O[C@]3(C(=O)N(Cc4cccc(N5CCOC5=O)c4)c4ccccc43)[C@H]2C)cc1 | -1.23 | 0.836 | -1.64 | -2.66 | -3.51 | -0.0766 | 0.0933 (inactive) | -1.07 | -0.991 | -2.25 (inactive) | -1.89 | 0.0608 (inactive) | -3.23 (inactive) | 0.0205 (inactive) | 1.76 (inactive) | 2.67 (inactive) | 0.577 (inactive) | -0.463 (inactive) | -2.42 | -0.02
[N-]=[N+]=NCc1ccccc1C[C@@]1(C(=O)N2CCCCC2)N=C(c2ccc(OCCCO)cc2)O[C@@H]1c1ccccc1 | -1.26 | -0.813 | -2.13 | -3.11 | -4.35 | 0.622 | -0.209 (inactive) | -1.28 | -2.34 | -0.949 (inactive) | -0.876 | -0.59 (inactive) | -5.49 (inactive) | 1.53 (inactive) | 0.137 (inactive) | 1.95 (inactive) | 0.297 (inactive) | 0.696 (inactive) | -4.9 | -0.279
[N-]=[N+]=Nc1ccccc1C[C@]1(C(=O)N2CCOCC2)N=C(c2ccc(OCCCO)cc2)O[C@H]1c1ccccc1 | 0.375 | 0.854 | 1.58 | -0.35 | -0.911 | 1.99 | 1.18 (inactive) | -1.18 | -0.438 | 0.0917 (inactive) | 1.32 | -0.576 (inactive) | -1.25 (inactive) | 0.404 (inactive) | -0.608 (inactive) | 1.05 (inactive) | 1.11 (inactive) | 0.356 (inactive) | 0.101 | 0.0761
COCCCNC(=O)[C@]1(CCS(=O)(=O)c2ccccc2)N=C(c2ccc(OCCCO)cc2)O[C@@H]1c1ccccc1CN=[N+]=[N-] | 1.61 | 0.652 | 1.15 | 0.114 | 0.0901 | 0.542 | 0.482 (inactive) | -0.393 | -1.34 | -0.97 (inactive) | -0.776 | 1.67 (inactive) | -3.5 (inactive) | 0.36 (inactive) | 0.438 (inactive) | 1.62 (inactive) | 0.0971 (inactive) | 0.748 (inactive) | -0.601 | 0.481
O=C1C2C=CC(C(O)c3ccc(F)cc3)N(n3cnnc3)C2C(=O)N1Cc1ccccc1 (stereo not given) | -0.184 | 0.799 | -1 | -0.0875 | -1.08 | -0.518 | -0.633 (inactive) | -0.0973 | 0.0911 | -1.29 (inactive) | -1.05 | 0.885 (inactive) | -0.794 (inactive) | -0.188 (inactive) | -0.128 (inactive) | -0.592 (inactive) | -0.352 (inactive) | -0.434 (inactive) | -1.47 | -0.145
